Experimental data from the supplement of paper PMC6897291.

System: U-2932
Assay: growth inhibition by drug alone (1 - RLU/untreated control) (fraction); higher = stronger inhibition
Details: 177Lu-lilotomab satetraxetan 0 ug/ml
Protocol: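 U-2932 ABC-DLBCL cells were pretreated or not for 18 h with 1 ug/ml 177Lu-lilotomab satetraxetan (600 MBq/mg), washed and seeded (3000 cells/well) on 384-well plates pre-printed with the Selleck Cambridge Cancer Compound library. Viability was read by RealTime-Glo luminescence on days 3-6 after seeding. Effect = 1 - RLU/mean RLU of the 48 untreated no-drug control wells per plate; Bliss score = (M-E)/(1-Fa), with E the expected Bliss-additive effect.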

Compound	growth inhibition by drug alone (10 nM, time (day): 3)	growth inhibition by drug alone (10 nM, time (day): 4)	growth inhibition by drug alone (10 nM, time (day): 5)	growth inhibition by drug alone (10 nM, time (day): 6)	growth inhibition by drug alone (1000 nM, time (day): 3)	growth inhibition by drug alone (1000 nM, time (day): 4)	growth inhibition by drug alone (1000 nM, time (day): 5)	growth inhibition by drug alone (1000 nM, time (day): 6)
C[C@@H](O[C@H]1OCCN(Cc2n[nH]c(=O)[nH]2)[C@H]1c1ccc(F)cc1)c1cc(C(F)(F)F)cc(C(F)(F)F)c1 [Aprepitant (MK-0869)]	-0.0806	-0.0554	-0.0486	0.0358	-0.0765	-0.0282	-0.0265	-0.0573
CC(C)c1onc(-c2c(Cl)cccc2Cl)c1COc1ccc(/C=C/c2cccc(C(=O)O)c2)c(Cl)c1	0.0964	0.0881	0.0536	0.0511	-0.008	0.0242	-0.0241	-0.208
CCN1CCN(Cc2ccc(-c3cc4c(N[C@H](C)c5ccccc5)ncnc4[nH]3)cc2)CC1	-0.00148	0.0172	0.023	0.0324	-0.166	-0.174	-0.287	-0.315
Cc1cnc(-c2cnc(NCCNc3ccc(C#N)cn3)nc2-c2ccc(Cl)cc2Cl)[nH]1	0.154	0.101	0.0269	-0.034	0.119	0.0751	-0.139	-0.197
Cc1ccc(-c2csc3ncnc(SCCC(=O)O)c23)cc1	0.0174	-0.014	-0.0343	-0.0333	-0.00216	-0.0356	-0.0409	0.0278
